From the supplement of paper PMC10941209

tested on: HFF; experiment: cell viability relative to DMSO control; higher = less cytotoxic; conditions: 1 µM; 72 h
Method: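 Single-dose cytotoxicity screen of the MMV Pandemic Response Box at 1 uM on human foreskin fibroblasts (HFF), 72 h at 37 C. Viability measured by MTT (OD 550 nm) and normalised to the DMSO control (% survival).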

Point of comparison: `C[C@@]1(O)[C@H](O)[C@@H](CO)O[C@H]1n1ccc2c(N)ncnc21`, cell viability 68.5%. Against it:
- CCN1CCN(Cc2nc3ccc([N+](=O)[O-])cc3c(=O)n2-c2ccccc2F)CC1 — lower, 62.2%
- COC(=O)Nc1nc2ccccc2[nH]1 — lower, 66.4%
- C[C@H]1CC[C@]2(NC1)O[C@H]1C[C@H]3[C@@H]4CC[C@H]5C[C@@H](O)CC[C@]5(C)[C@H]4CC[C@]3(C)[C@H]1[C@@H]2C — higher, 73.1%
- Nc1c(C(=O)NCc2ccco2)c2nc3ccccc3nc2n1CCN1CCCCC1 — lower, 64.1%
- NC1(C(=O)O)CCP(=O)(O)CC1 (stereo not drawn) — lower, 63.1%
- C[N+]1(C)CCCC(OC(=O)C(O)(c2ccccc2)c2ccccc2)C1 (stereo not drawn) — higher, 69.6%
- CN1C(=O)C(c2ccccc2)C(=O)N(c2ccccc2)c2cc(C(F)(F)F)ccc21 (stereo not drawn) — lower, 66.3%
- O=C(NC12CC3CC(CC(C3)C1)C2)c1cc2ccccc2[nH]1 — higher, 83.6%
- COc1ccccc1CN[C@H]1C2CCN(CC2)[C@H]1C(c1ccccc1)c1ccccc1 — lower, 58.7%
- COc1cc(C(C)(C)CCCC(C)C)cc(OC)c1OC — lower, 61%
- CC(C)Oc1cccc(NC(=O)c2ccccc2C(F)(F)F)c1 — higher, 70.5%
- CCCCc1ccc(C(=O)O)nc1 — lower, 56.4%
